Measured values taken from PubChem BioAssay AID504332 (National Center for Advancing Translational Sciences (NCATS), 2011).
About 31,000 (8.9%) of roughly 350,000 compounds were called active. Another 15% or so got no clear call; they are omitted. Only a selection was taken, and actives are over-represented in it overall. Values without a mark were called inactive. Calls come from the whole dose curve; as a rule, active = well fitted inhibition curve with a large enough effect; inconclusive = small, poorly fitted or top-dose-only effect; inactive = no such curve, though single readings can be large or run the other way.

target: Histone-lysine N-methyltransferase EHMT2 (Homo sapiens) (UniProt Q96KQ7); experiment: qHTS Assay for Inhibitors of Histone Lysine Methyltransferase G9a; settings: G9a H3K9 monomethylation, AlphaScreen, 2 h; series mostly up to 59 µM; activity, negative = inhibition: at the top concentration; note: nearly all actives have a fitted effect of over 75% in size
Sequence (Q96KQ7 913-1193 limits assumed): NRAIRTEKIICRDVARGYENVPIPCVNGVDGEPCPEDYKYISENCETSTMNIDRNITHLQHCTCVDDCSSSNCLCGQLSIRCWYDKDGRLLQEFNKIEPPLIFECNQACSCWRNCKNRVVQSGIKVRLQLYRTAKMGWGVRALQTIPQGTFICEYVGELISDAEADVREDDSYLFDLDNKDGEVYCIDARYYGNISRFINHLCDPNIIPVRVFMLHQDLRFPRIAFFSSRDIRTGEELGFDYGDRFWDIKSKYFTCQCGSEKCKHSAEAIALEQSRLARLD
How it was run: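 Step 1: enzyme (final 20 nM) with compound, 15 min RT. Step 2: substrate peptide 500 nM and SAM 20 uM, 2 h RT. Step 3: anti-H3K9me1 antibody and AlphaScreen beads, 10 min, then plate read.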
% is set by controls: 0 for no effect and ±100 for the full control effect; potency is the fitted concentration of half-maximal effect.

| SMILES | activity, negative = inhibition | Potency |
| --- | --- | --- |
| O=C(COC(=O)c1ccccc1F)Nc1cc(S(=O)(=O)N2CCOCC2)ccc1N1CCCC1 |  | 35.5 µM (active) |
| COc1ccc(OCC(=O)OCCN(C)C)cc1 | -13.2% |  |
| Cc1ccc(F)cc1NC(=O)c1cccc(N(C)C)c1 | 13.5% |  |
| O=C(NCCCO)c1nn(-c2ccc(Cl)cc2)nc1CO | 5.62% |  |
| CCCCNC(=O)C1CCCN(c2nnc(C)c3c(C)n(-c4ccc(Cl)cc4)nc23)C1 (stereo not drawn) | -11% |  |
| COc1ccc(S(=O)(=O)Nc2cc3c(C(=O)OC(C)C)c(C)oc3c3ccccc23)cc1 | -0.639% |  |
| O=C(c1c(F)cccc1F)N1CCN(S(=O)(=O)c2ccc3c(c2)OCCO3)CC1 | -0.69% [at 0.501 µM] |  |
| COc1cc(OC)c(OC)cc1/C=C/c1nc2cc3ccccc3cc2c(=O)n1-c1ccc(F)c(Cl)c1 | -13.5% |  |
| CN1C/C(=C/c2cccs2)C(=O)/C(=C\c2cccs2)C1 | 1.72% [at 12.7 µM] |  |
| Cc1cccc(C(=O)OCC(=O)Nc2sc3c(c2C#N)CCC3)c1 | 22.1% |  |
| CCN(C(=O)Cn1c(=O)nc(-c2ccccc2)c2cc(Cl)ccc21)c1cccc(C)c1 | 24.8% |  |
| Cc1ccc(C(=O)NCCSc2c(C)[nH]c3ccccc23)cc1C | -33% |  |
| O=C1N[C@@H](Cc2ccccc2)C(=O)N2[C@H]1C[C@]1(Br)c3ccccc3N(S(=O)(=O)c3ccccc3)[C@H]21 | 7.4% [at 2.33 µM] |  |
| Cc1oc(-c2ccccc2)nc1Cn1c(SCc2cccc(C(F)(F)F)c2)nc2cccnc21 | -29.7% |  |
| O=C(CCNC(=O)c1ccccc1Cl)NCc1ccco1 | 4% [at 12.7 µM] |  |
| O=C(NC(=S)Nc1ccccc1N1CCCCC1)c1ccc(F)cc1 | -39.7% [at 102 µM] |  |
| CCOC(=O)c1sc(NC(=O)CSc2nc3c(c(=O)n2-c2ccccc2)SCC3)c(C(=O)OCC)c1C | 12.9% [at 102 µM] |  |
| O=c1cc(-c2ccccc2)[nH]c2cc(F)ccc12 | 1.07% [at 102 µM] |  |
| CCOC(=O)N1CCN(C(=O)Cc2ccc(-n3c(=S)[nH]c4ccccc4c3=O)cc2)CC1 |  | 44.7 µM (active) |
| CCOc1ccc(NC(=O)COc2ccc(C(=O)N3CCC(C(N)=O)CC3)cc2OC)cc1 | 4.45% [at 0.501 µM] |  |
| Cc1ccc2c(c1)N(CC(=O)NCC1CCCO1)C(=O)CO2 (stereo not drawn) | 12.4% [at 102 µM] |  |
| Cc1nc(C)c(C(=O)Nc2cccc(C)c2C)o1 |  | 44.7 µM (active) |

| SMILES | activity, negative = inhibition | Potency |
| --- | --- | --- |
| CCCOc1ccc(-c2cccc(NS(=O)(=O)c3ccccc3)c2)nn1 | -0.99% |  |
| COc1cccc(CNC(=O)CCCC(=O)Nc2cccc([N+](=O)[O-])c2)c1 | 26.3% [at 102 µM] |  |
| O=S(=O)(NCCCCCCNS(=O)(=O)c1c(F)cccc1F)c1ccc2c(c1)OCCO2 | 21.9% [at 2.33 µM] |  |
| CCOc1cccc2cc(-c3cn4c(n3)sc3cc(C)ccc34)c(=O)oc12 | -3.75% |  |
| CCN(C(=O)COC(=O)Cc1c(F)cccc1Cl)c1c(N)n(Cc2ccccc2)c(=O)[nH]c1=O | 1.45% [at 12.7 µM] |  |
| O=C(Cc1ccc(Cl)cc1)NC1CCS(=O)(=O)C1 (stereo not drawn) | 28.8% [at 102 µM] |  |
| CN(CC(=O)Nc1ccc(F)c(F)c1F)C(=O)Cn1cnc2c1c(=O)n(C)c(=O)n2C | 25.9% [at 12.7 µM] |  |
| CCC(=O)Nc1cccc(NC(=O)CSc2nnc(-c3ccc(NS(C)(=O)=O)cc3)n2C)c1 | -1.1% |  |
| O=C(/C=C/c1ccccc1)c1ccccc1O |  | 44.7 µM (active) |
| O=C(CC1SC(N2CCCC2)=NC1=O)Nc1ccc(C(=O)NCCc2ccc(F)cc2)cc1 (stereo not drawn) | 9.67% [at 0.501 µM] |  |
| O=C(Nc1nc2c(F)cc(F)cc2s1)C1COc2ccccc2O1 (stereo not drawn) | -9.43% [at 102 µM] |  |
| COc1cccc(COC(=O)C2CCN(S(=O)(=O)c3ccc(Cl)cc3)CC2)c1OC | -3.42% |  |
| Cc1ccc(C)c(S(=O)(=O)n2nc(C)c(S(=O)(=O)N3CCC(C)CC3)c2C)c1 | 4% |  |
| NC(=O)c1c(Nc2nc3c(F)cccc3s2)sc2c1CCCC2 |  | 2.82 µM (active) |
| O=C(CC(n1cncn1)C(Cl)(Cl)Cl)c1ccc([N+](=O)[O-])cc1 (stereo not drawn) |  | 10 µM (active) |
| O=C(c1cc(-c2ccc(Cl)s2)nc2ccccc12)N1CCOCC1 | 17% [at 12.7 µM] |  |
| CCN1CCN(CC(=O)Nc2sc3c(c2C#N)CCC3)CC1 |  | 70.8 µM (active) |
| CCOC(=O)c1cnc2c(C)cc(C)cc2c1Nc1ccc(N2CCOCC2)cc1 |  | 10 µM (active) |
| Cn1c2cc(B(O)O)sc2c2cnn(Cc3ccccc3F)c(=O)c21 | 0.244% [at 12.7 µM] |  |
| Cc1nc(SCC(=O)Nc2ccc(C(=O)O)cc2)n[nH]1 | 6.19% |  |
| COc1cccc(Cn2c(SCc3ccc(C(=O)N4CCCCC4)cc3)nc3ccncc32)c1 | -21.9% |  |
